USP17 block: blocks human USP17 ubiquitin-rhodamine cleavage. purified USP17, Ub-rhodamine cleavage fluorescence, 3 h. inhibition, % at 50 µM. 47,000 compounds, 6.5% hits
USP28 block: human USP28 deubiquitinase inhibition | purified USP28, Ub-rhodamine cleavage fluorescence, 30 min | inhibition, % at 25 µM | 47,000 compounds, 3% hits | AID 1645857
USP30 block: inhibitors of human USP30 deubiquitinase; inhibition, % at 25 µM; Q70CQ3; 47,000 compounds, 5.3% hits; purified USP30, Ub-rhodamine cleavage fluorescence
USP8 block: human USP8 deubiquitinase inhibition; 47,000 compounds, 4.2% hits; AID 1645853; P40818; inhibition, % at 20 µM; purified USP8, Ub-rhodamine cleavage fluorescence, 30 min
USP10 block: blocks human USP10 ubiquitin-rhodamine cleavage; Q14694; purified USP10, Ub-rhodamine fluorescence, 60 min; inhibition, % at 20 µM; 47,000 compounds, 1.1% hits
Target sequence (Q14694 whole entry, looked up): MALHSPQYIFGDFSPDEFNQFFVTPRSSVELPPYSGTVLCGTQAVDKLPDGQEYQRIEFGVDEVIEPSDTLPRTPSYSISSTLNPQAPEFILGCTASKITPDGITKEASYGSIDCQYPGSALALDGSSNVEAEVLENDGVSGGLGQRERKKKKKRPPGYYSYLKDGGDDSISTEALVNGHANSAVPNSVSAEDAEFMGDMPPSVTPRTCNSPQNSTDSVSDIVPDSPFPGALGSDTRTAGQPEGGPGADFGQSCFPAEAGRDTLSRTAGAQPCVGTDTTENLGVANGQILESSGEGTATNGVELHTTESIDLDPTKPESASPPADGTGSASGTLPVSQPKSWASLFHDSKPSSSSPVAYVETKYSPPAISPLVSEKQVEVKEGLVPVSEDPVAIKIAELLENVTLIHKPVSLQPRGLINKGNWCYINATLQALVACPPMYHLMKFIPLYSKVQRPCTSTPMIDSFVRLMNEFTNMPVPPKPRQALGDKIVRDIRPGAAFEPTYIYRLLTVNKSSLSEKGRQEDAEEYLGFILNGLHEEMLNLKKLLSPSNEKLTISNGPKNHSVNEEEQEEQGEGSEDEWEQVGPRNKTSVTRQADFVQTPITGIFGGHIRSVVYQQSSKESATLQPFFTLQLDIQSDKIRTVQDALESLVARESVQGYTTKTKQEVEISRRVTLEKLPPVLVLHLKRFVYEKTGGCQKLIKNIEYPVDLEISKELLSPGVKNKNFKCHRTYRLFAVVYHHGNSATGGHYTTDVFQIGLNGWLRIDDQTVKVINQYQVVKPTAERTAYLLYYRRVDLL
Numbers stand for hits; n = inactive; x = not tested or not shown. Hits are enriched below; roughly 14% of the tested compounds scored in any of these assays. Cut-off read from the data, not from the text of the source: active = inhibition above about 30%; inactive = the rest.

SMILES	USP17 block	USP28 block	USP30 block	USP8 block	USP10 block
O=C(c1cccc2c1OCCO2)N1CCOCC1c1ccn[nH]1 (centres undefined)	n	n	33	n	n
CC1=C(C(=O)Nc2ccccc2)C(c2cccnc2)n2nc(-c3cccnc3)nc2N1 (centres undefined)	n	n	n	n	n
O=C(Cn1c(=O)n(CCc2ccccc2)c(=O)c2cccnc21)Nc1ccccc1C(F)(F)F	n	n	n	n	n
CCOc1ccccc1NC(=O)Cn1c(=O)n(CCC(=O)NCCc2ccc(OC)c(OC)c2)c(=O)c2ccccc21	n	n	n	n	n
Cn1cc(S(=O)(=O)N2CCCCCC2)cc1C(=O)Nc1ccc(F)cc1	50	n	n	n	n
CSc1nc2ncc3c(=O)n(CCc4ccccc4)ccc3n2n1	62	n	44	n	n
CN1CCCC(OC(=O)c2cc(Cl)cc(Cl)c2)C1 (centres undefined)	x	n	33	32	n
CCNC(=O)C1(Cc2cc(-c3ccccc3)no2)CCCN(Cc2ccccc2)C1 (centres undefined)	n	n	n	n	n
O=c1c2cnc(N3CCCCC3)nc2ccn1CCc1ccccc1	85	n	n	n	n
O=C(Cn1c(=O)n(Cc2ccc3c(c2)OCO3)c(=O)c2ccccc21)Nc1ccc2c(c1)OCCO2	n	n	n	n	n
CCOc1ccc(C(=O)Nc2cccc(-c3nc4ccccc4o3)c2)cc1Br	n	n	n	n	n
CCCc1cc(=O)n2[nH]c(COc3ccccc3)c(-c3ccccc3)c2n1	40	40	55	n	55
CCC(=O)c1ccc(OCC(=O)Nc2ccc(C#N)cc2)cc1	47	n	n	n	n
Cn1c(=O)[nH]c(=O)c2c1nc(N1CCc3ccccc3C1)n2CCSc1nnnn1-c1ccccc1	n	n	n	86	n
c1ccc(-c2noc(NC3CCCC3)n2)cc1	n	n	n	n	n
O=C(Cn1c(=O)c2c(ncn2C2CCCC2)n(Cc2ccccc2)c1=O)NCc1ccccc1Cl	n	n	n	n	n
COc1ccc(NC(=O)CSc2nc(N)c3c4c(sc3n2)COC(C)(C)C4)cc1	50	n	n	n	n
CCOc1ccccc1CNC(=O)c1cc2oc3ccccc3c2n1C	n	n	n	n	n
COc1ccc(CNC(=O)C(C)n2nc(-c3ccco3)c(-c3cc(C)no3)cc2=O)cc1 (centres undefined)	64	n	n	n	n
CC(C)c1n[nH]c(=O)c2c1nnn2Cc1ccccc1F	n	n	34	n	n
O=C(NCC(c1cccnc1)N1CCc2ccccc2C1)C(=O)Nc1ccc2c(c1)OCO2 (centres undefined)	75	n	n	n	n
Cc1cccc(NC(=O)c2nc(N3CCSCC3)c3cnn(C)c3n2)c1	64	n	n	n	n
Cc1ccc(CN2CCCn3nc(C(=O)NCc4ccccc4C)cc3C2=O)cc1	50	n	52	n	n
CCOC(=O)Cn1c(=O)n(Cc2ccccc2)c(=O)c2ccccc21	n	n	n	n	n
Cc1c(-c2noc(-c3ccccn3)n2)nnn1-c1ccc(F)cc1	71.7	n	60.5	n	n
SMILES	USP17 block	USP28 block	USP30 block	USP8 block	USP10 block
COc1ccc(NC(=O)CSc2nnc(-c3cc4ccccc4n3C)o2)cc1	n	n	n	n	n
O=C(CSc1ccc2nnc(-c3ccccc3)n2n1)c1ccccc1	n	n	n	79	n
COc1ccc(-c2ccc(-c3nnn(CCN4CCCCC4)n3)cc2)cc1	n	n	n	47	n
Fc1ccc(-c2noc([C@@H]3CCCN3Cc3ccc(F)c(F)c3)n2)nc1	n	n	n	n	n
CC(C)C(=O)N1C[C@@H]2C[C@]2(c2ccccc2)C(=O)c2ncccc21	n	n	n	n	n
Cc1nc(CC(=O)N2CCCC2c2c(C)nn(C)c2C)cs1 (centres undefined)	n	n	n	n	n
O=c1[nH]c(C2CCN(S(=O)(=O)c3ccc(S(=O)(=O)NC4CCCCC4)cc3)CC2)nc2c1nnn2Cc1c(F)cccc1Cl	n	55	59	n	45
CC(C)n1ncc2c(C(=O)NCCc3ccc(Cl)cc3)cc(C3CC3)nc21	n	38	n	n	n
Cc1ccc(C(=O)NCc2ccc(C(=O)Nc3ccc(C)c(C)c3)o2)cc1	54	n	42	n	n
Cc1nc(N2CCC(C)CC2)ncc1-c1cc(=O)[nH]c(N2c3ccccc3CC2C)n1 (centres undefined)	n	n	n	44.2	n
C[C@H](NC(=O)C1CCN(C(=O)[C@H](Cc2ccccc2)NC(=O)OC(C)(C)C)CC1)C(=O)NCc1ccc(F)cc1	n	n	n	n	n
Cc1nn(-c2ccc(Cl)cc2)c2[nH]c(=O)c(CNCc3ccc4c(c3)OCO4)cc12	n	n	n	81	n
O=C(NCc1ccc2c(c1)OCO2)c1cc2occc2c(Nc2ccc(F)cc2)n1	n	n	n	n	n
CC(=O)c1c(O)c2ccccc2n(C2CCCCC2)c1=O	n	n	n	49	n
CC(C)Cc1nc2sc3c(NCc4ccccc4)ncnc3c2c2c1COC(C)(C)C2	n	n	64	n	n
COc1ccc(OCCn2c(C3CC(=O)N(C)C3)nc3ccccc32)cc1 (centres undefined)	n	n	n	n	n
Cc1ccc(C(=O)Nc2ccc(C)c(C)c2)c(C)c1	n	n	n	n	n
O=C(Cn1cnc(NC(=O)c2ccc(F)cc2)n1)Nc1ccccc1	n	n	n	n	n
CSc1ccc(/C=C/c2nc(-c3ccccc3O)n[nH]2)cc1	46.2	n	n	64.4	n
Fc1ccc(NCc2nc3ccccc3n2Cc2ccccc2)cc1	n	33	42	n	n
Cc1cc(C)c(NC(=O)CSc2nc3nccnc3c(=O)n2Cc2ccccc2Cl)c(C)c1	49.2	36.5	n	n	n
Cc1cn2c(S(=O)(=O)Nc3ccccc3C)c(C(C)C)nc2s1	n	n	n	n	n
Cc1nc2c(-c3ccncc3)nsc2c(=O)n1CC(=O)Nc1ccccc1F	45.6	n	n	n	n
O=C(Cn1c(=O)[nH]c2c(-c3ccccc3)c[nH]c2c1=O)NCc1ccccc1Cl	n	n	n	41	n
CS(=O)(=O)c1cccc(-c2nnc(NC(=O)c3ccc(Cc4ccccc4)cc3)o2)c1	n	n	35	35	41
CNc1nc2c(c(=O)n1C)CN(C(=O)Nc1ccc(C(C)(C)C)cc1)CC2	n	n	n	n	n
Cc1ccc(COc2cc(C(=O)NCCC3=CCCCC3)c3ccccc3n2)cc1	n	n	n	n	n
